The panel holds about 79,000 compounds, 15% with a hit somewhere; the sample as a whole holds those more often. Activity calls are given as the source filed them. No stated cut-off is given here; in the data, active means growth inhibition above about 70%; inactive means the rest.
Columns and labels:
[1] = NCI Yeast Anticancer Drug Screen. Data for the rad52 strain (AID 147);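 further: 0% = growth of vehicle-treated control cultures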; conditions: S. cerevisiae rad52 mutant growth inhibition, active compounds read high
Summary of the method: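 DNA repair-defective yeast; compound exposure; growth scored against vehicle controls.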

[2] = NCI Yeast Anticancer Drug Screen. Data for the wt1 strain (AID 149);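 further: 0% = growth of vehicle-treated wt1 cultures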; conditions: S. cerevisiae wt1 strain (SPY 50644) growth inhibition, active compounds read high
Summary of the method: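 Vehicle-normalised growth inhibition; strain wt1; compound exposure.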

[3] = NCI Yeast Anticancer Drug Screen. Data for the rad50EPP+ strain (AID 151);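 further: 0% = growth of vehicle-treated control cultures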; conditions: S. cerevisiae rad50 mutant strain, active compounds read high
Summary of the method: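 rad50EPP+ yeast treated with test compounds. Readout: growth vs vehicle control.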

[4] = NCI Yeast Anticancer Drug Screen. Data for the mgt1 strain (AID 153); conditions: S. cerevisiae mgt1 mutant growth inhibition, active compounds read high
Summary of the method: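 Growth inhibition relative to vehicle controls was scored for the mgt1 yeast strain after compound exposure.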

[5] = NCI Yeast Anticancer Drug Screen. Data for the rad50 strain (AID 155);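 further: 0% = growth of vehicle-only cultures of the same strain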; conditions: S. cerevisiae rad50 strain growth inhibition, active compounds read high
Summary of the method: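 A DNA repair-deficient yeast mutant serves as the test organism; compound-induced growth inhibition is calculated against vehicle-treated cells.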

[6] = NCI Yeast Anticancer Drug Screen. Data for the mec2-1 strain (AID 157); conditions: S. cerevisiae mec2-1 strain, active compounds read high
Summary of the method: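 Growth inhibition is read against vehicle-treated controls after compound exposure of the mec2-1 yeast strain, which is defective in DNA damage repair or cell cycle control.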

[7] = NCI Yeast Anticancer Drug Screen. Data for the rad14 strain (AID 159);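 further: 0% = growth of vehicle-treated control cultures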; conditions: S. cerevisiae rad14 strain growth inhibition, active compounds read high
Summary of the method: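 Vehicle-treated cultures served as the baseline for growth inhibition of a DNA repair-mutant yeast strain exposed to each compound.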

[8] = NCI Yeast Anticancer Drug Screen. Data for the sgs1 mgt1 strain (AID 161);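 further: 0% = growth of cultures given vehicle only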; conditions: S. cerevisiae sgs1 mgt1 strain, active compounds read high
Summary of the method: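 This yeast growth screen uses a strain with defined DNA-repair lesions; compound-treated growth is compared with vehicle-treated growth.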

[9] = NCI Yeast Anticancer Drug Screen. Data for the CLN2oe strain (AID 163);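 further: 0% = growth of vehicle-only control cultures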; conditions: S. cerevisiae CLN2oe strain, active compounds read high
Summary of the method: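 Compound-treated yeast; growth vs vehicle ctrl = % inhibition. Genetically altered strain (cell-cycle control).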

[10] = NCI Yeast Anticancer Drug Screen. Data for the cln2 rad14 strain (AID 165);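 further: 0% = growth equal to vehicle treated cultures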; conditions: S. cerevisiae cln2 rad14 strain, active compounds read high
Summary of the method: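 Growth inhibition, relative to vehicle-treated controls, is the read-out. The test organism is a yeast strain with defined genetic alterations, cln2 rad14.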

[11] = NCI Yeast Anticancer Drug Screen. Data for the bub3 strain (AID 167); conditions: S. cerevisiae bub3 mutant strain, active compounds read high
Summary of the method: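 Inhibition values come from growth of compound-treated mutant yeast normalised to vehicle-treated controls.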

[12] = NCI Yeast Anticancer Drug Screen. Data for the wt2 strain (AID 169);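 further: 0% = growth of vehicle-treated yeast cultures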; conditions: S. cerevisiae wt2 strain growth inhibition, active compounds read high
Summary of the method: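 Compound exposure of yeast; growth compared with vehicle controls; inhibition reported.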

[13] = NCI Yeast Anticancer Drug Screen. Data for the mlh1 strain (AID 171);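 further: 0% = growth of vehicle-treated control cultures of the same strain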; conditions: S. cerevisiae mlh1 strain growth inhibition, active compounds read high
Summary of the method: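 Compounds are applied to a genetically altered yeast strain, and its growth is compared with that of vehicle-treated cultures to give percent inhibition.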

[14] = NCI Yeast Anticancer Drug Screen. Data for the mlh1 rad18 strain (AID 175); conditions: S. cerevisiae mlh1 rad18 strain growth inhibition, active compounds read high
Summary of the method: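 Cells of a genetically altered yeast strain, deficient in DNA damage repair, were treated with compound. Their growth was then compared with that of vehicle-treated cultures to give inhibition.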

[15] = NCI Yeast Anticancer Drug Screen. Data for the rad18 strain (AID 177); conditions: S. cerevisiae rad18 mutant growth inhibition, active compounds read high
Summary of the method: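 Compounds are applied to a repair-deficient yeast strain, and growth is compared with that of vehicle-treated cultures to give percent inhibition.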

[16] = at 5.0 µM (retest, dose inferred, filed as 0.5)
[17] = at 50.0 µM (retest, dose inferred, filed as 5.0)

Measured: growth inhibition

Cc1c2cc[n+](Cc3ccc(I)cc3)cc2c(C)c2c1[nH]c1ccccc12
active: [1]; at 11.0 µM 96% | [1]; at 33.0 µM 98% | [1]; at 100.0 µM 95% | [2]; at 11.0 µM 89% | [2]; at 33.0 µM 98% | [2]; at 100.0 µM 97% | [3]; at 33.0 µM 90% | [3]; at 100.0 µM 96% | [4]; at 11.0 µM 90% | [4]; at 33.0 µM 97% | [4]; at 100.0 µM 96% | [5]; at 11.0 µM 96% | [5]; at 33.0 µM 95% | [5]; [17] 93% | [5]; at 50.0 µM 85.5% | [5]; at 100.0 µM 89% | [6]; at 11.0 µM 96% | [6]; at 33.0 µM 97% | [6]; [17] 95% | [6]; at 50.0 µM 87.2% | [6]; at 100.0 µM 95% | [7]; at 11.0 µM 94% | [7]; at 33.0 µM 97% | [7]; at 100.0 µM 96% | [8]; [16] 74% | [8]; [17] 94% | [8]; at 50.0 µM 85.8% | [9]; at 11.0 µM 92% | [9]; at 33.0 µM 97% | [9]; at 100.0 µM 94% | [10]; [17] 94% | [10]; at 50.0 µM 86% | [11]; at 11.0 µM 97% | [11]; at 33.0 µM 96% | [11]; [17] 94% | [11]; at 50.0 µM 83.3% | [11]; at 100.0 µM 89% | [12]; at 11.0 µM 87% | [12]; at 33.0 µM 97% | [12]; at 100.0 µM 96% | [13]; at 11.0 µM 95% | [13]; at 33.0 µM 97% | [13]; at 100.0 µM 96% | [14]; [17] 94% | [14]; at 50.0 µM 89.8% | [15]; at 11.0 µM 97% | [15]; at 33.0 µM 96% | [15]; at 100.0 µM 93%
inactive: [1]; at 1.2 µM 39% | [1]; at 3.7 µM 36% | [2]; at 1.2 µM 10% | [2]; at 3.7 µM 8% | [3]; at 1.2 µM 30% | [3]; at 3.7 µM 29% | [3]; at 11.0 µM 34% | [4]; at 1.2 µM 9% | [4]; at 3.7 µM -1% | [5]; at 1.2 µM 18% | [5]; at 3.7 µM 12% | [5]; [16] 5% | [6]; at 1.2 µM 19% | [6]; at 3.7 µM 8% | [6]; [16] 33% | [7]; at 1.2 µM 12% | [7]; at 3.7 µM 0% | [9]; at 1.2 µM 14% | [9]; at 3.7 µM 19% | [10]; [16] 17% | [11]; at 1.2 µM 18% | [11]; at 3.7 µM 18% | [11]; [16] 55% | [12]; at 1.2 µM -21% | [12]; at 3.7 µM -24% | [13]; at 1.2 µM 35% | [13]; at 3.7 µM 35% | [14]; [16] 35% | [15]; at 1.2 µM 40% | [15]; at 3.7 µM 31%

Reference: PubChem BioAssay (NCI)
